Measured values as given in PubChem BioAssay (Tox21).
Where “and” joins values, the source holds several entries; their conditions need not be identical. Equal entries are not always repeated. Calls of active or inactive are those of the source. Where a call stands in place of a potency, no number is given. Unless noted, calls follow the shape of the dose curve; as a rule, active = well fitted curve in the direction sought with a large enough effect in the repeat runs; inconclusive = weak or mixed curves; inactive = no such curve, though single readings can be large; an effect the other way counts as inactive or inconclusive. Positions of bridges follow the written chain, without caps; N, C: chain ends. Non-standard residues stand in square brackets, D forms with d. Residues, ends and D or L forms follow the SMILES beside them. *: point of attachment. X2 = CC[C@H](C)CCCCC(=O)*; Dab = NCC[C@H](N)C(=O)O

Assays:
[1] = qHTS assay to identify small molecule antagonists of the thyroid receptor (TR) signaling pathway - cell viability counter screen (AID 743064); conditions: GH3.TRE-Luc viability, CellTiter-Fluor, 24 h; series mostly up to 70.3 µM; also: nearly all actives have a fitted effect of over 50% in size; also: potency is read from the fitted curve at half-maximal effect
Outline: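 GH3.TRE-Luc rat pituitary cells dosed after 4 hr plating, co-stimulated with T3 at 1 nM final, incubated 23.5 h at 37 C. Viability measured in the same wells by CellTiter-Fluor fluorescence after 30 min further at 37 C.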

[2] = qHTS assay to identify small molecule antagonists of the thyroid receptor (TR) signaling pathway (AID 743065); conditions: GH3.TRE-Luc, T3-stimulated luciferase inhibition, 23.5 h; series mostly up to 70.3 µM; also: nearly all actives have a fitted effect of over 55% in size; also: potency is read from the fitted curve at half-maximal effect
Outline: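 GH3.TRE-Luc rat pituitary cells (two TREs driving luciferase) were dosed with compound, then stimulated with 1 nM T3 (final) for 23.5 h at 37 C. ONE-Glo luminescence was the read-out, with CellTiter-Fluor fluorescence as the cytotoxicity counter-screen.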

[3] = tested on: thyroid hormone receptor (rat, GH3 cells); assay: qHTS assay to identify small molecule agonists of the thyroid receptor (TR) signaling pathway (AID 743066; calls by dose curve); conditions: GH3.TRE-Luc cells, TR agonist luciferase, 24 h; series mostly up to 83.9 µM
[4] = target: Estrogen receptor (Homo sapiens) (UniProt P03372); assay: qHTS assay to identify small molecule antagonists of the estrogen receptor alpha (ER-alpha) signaling pathway (AID 743069; active = well fitted curve in the direction sought with a large enough effect in the signal ratio in the repeat runs, not every such curve was filed as active; inconclusive = weak or mixed curves, or effect the other way; inactive = no such curve, though single readings can be large or run the other way; the % refers to the signal ratio); conditions: HEK293 ER-alpha-UAS-bla, beta-lactamase ratio, antagonist mode; series mostly up to 69.4 µM
Outline: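 HEK293 ER-alpha-UAS-bla GripTite cells, held overnight in 2% charcoal-stripped FBS, 5,000 cells/well, preincubated 4 h, then compound plus 17beta-estradiol for 18 h at 37C. Beta-lactamase read by LiveBLAzer B/G FRET substrate, 2 h at room temperature.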

[5] = qHTS assay to identify small molecule antagonists of the estrogen receptor alpha (ER-alpha) signaling pathway - cell viability counter screen (AID 743074; calls by dose curve;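 also: HEK293 cells carrying ER-alpha-UAS-bla reporter stimulated with 17beta-estradiol; nearly all actives have a fitted effect of over 45% in size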); conditions: ERalpha-bla HEK293 viability, CellTiter-Glo luminescence, 18 h; series mostly up to 69.4 µM
[6] = target: Estrogen receptor (Homo sapiens) (UniProt P03372); assay: qHTS assay to identify small molecule agonists of the estrogen receptor alpha (ER-alpha) signaling pathway (AID 743075; calls by dose curve; also: potency is read from the fitted curve at half-maximal effect); conditions: HEK293 ER-alpha-UAS-bla, beta-lactamase FRET ratio, 18 h; series mostly up to 70.1 µM
[7] = target: Estrogen receptor (Homo sapiens) (UniProt P03372); assay: qHTS assay to identify small molecule agonists of the estrogen receptor alpha (ER-alpha) signaling pathway using the BG1 cell line (AID 743079); conditions: BG1Luc4E2 cells, ERE-luciferase agonist, 22 h; activation: at 70.3 µM (top of the series); also: nearly all actives have a fitted effect of over 20% in size; also: potency is read from the fitted curve at half-maximal effect
[8] = qHTS assay to identify small molecule antagonists of the estrogen receptor alpha (ER-alpha) signaling pathway using the BG1 cell line (AID 743080; calls by dose curve;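 also: BG1 cells stimulated with 17beta-estradiol alongside compound; nearly all actives have a fitted effect of over 25% in size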); conditions: BG1Luc4E2 ERE-luciferase antagonist mode, luminescence; series mostly up to 70.3 µM
Outline: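 Endogenous full-length ER-alpha in BG1-Luc-4E2 cells drives a stably integrated 4×ERE luciferase gene; compounds were tested against 17beta-estradiol over 21.5 h, with luminescence and multiplexed viability fluorescence recorded.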

[9] = qHTS assay to identify small molecule antagonists of the estrogen receptor alpha (ER-alpha) signaling pathway using the BG1 cell line - cell viability counter screen (AID 743081); conditions: BG1Luc4E2 viability, CellTiter-Fluor, 22 h; series mostly up to 70.3 µM;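 also: compound given together with 17beta-estradiol as the ER stimulus; nearly all actives have a fitted effect of over 45% in size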
Aromatase (Homo sapiens) = Aromatase (Homo sapiens) (UniProt P11511); assay: qHTS assay to identify aromatase inhibitors (AID 743083); conditions: MCF-7 aro ERE, testosterone-driven ERE luciferase, 24 h; series mostly up to 70.3 µM; also: nearly all actives have a fitted effect of over 55% in size
Sequence of Aromatase (Homo sapiens) (P11511 whole entry, looked up): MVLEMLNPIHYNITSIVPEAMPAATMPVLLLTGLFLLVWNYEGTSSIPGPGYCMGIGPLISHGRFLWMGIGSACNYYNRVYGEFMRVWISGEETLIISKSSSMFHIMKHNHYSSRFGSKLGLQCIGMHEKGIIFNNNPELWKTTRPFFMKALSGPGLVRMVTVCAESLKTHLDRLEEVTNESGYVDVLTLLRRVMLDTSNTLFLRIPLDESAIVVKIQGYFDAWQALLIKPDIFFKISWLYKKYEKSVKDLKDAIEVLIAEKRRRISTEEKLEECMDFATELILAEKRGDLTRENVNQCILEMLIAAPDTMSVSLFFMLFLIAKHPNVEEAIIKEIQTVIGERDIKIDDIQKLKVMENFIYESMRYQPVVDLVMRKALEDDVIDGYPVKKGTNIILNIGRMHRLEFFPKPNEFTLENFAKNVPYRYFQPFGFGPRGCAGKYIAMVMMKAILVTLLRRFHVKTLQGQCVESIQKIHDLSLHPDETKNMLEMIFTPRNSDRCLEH

Sequence of Estrogen receptor (Homo sapiens) (P03372 whole entry, looked up): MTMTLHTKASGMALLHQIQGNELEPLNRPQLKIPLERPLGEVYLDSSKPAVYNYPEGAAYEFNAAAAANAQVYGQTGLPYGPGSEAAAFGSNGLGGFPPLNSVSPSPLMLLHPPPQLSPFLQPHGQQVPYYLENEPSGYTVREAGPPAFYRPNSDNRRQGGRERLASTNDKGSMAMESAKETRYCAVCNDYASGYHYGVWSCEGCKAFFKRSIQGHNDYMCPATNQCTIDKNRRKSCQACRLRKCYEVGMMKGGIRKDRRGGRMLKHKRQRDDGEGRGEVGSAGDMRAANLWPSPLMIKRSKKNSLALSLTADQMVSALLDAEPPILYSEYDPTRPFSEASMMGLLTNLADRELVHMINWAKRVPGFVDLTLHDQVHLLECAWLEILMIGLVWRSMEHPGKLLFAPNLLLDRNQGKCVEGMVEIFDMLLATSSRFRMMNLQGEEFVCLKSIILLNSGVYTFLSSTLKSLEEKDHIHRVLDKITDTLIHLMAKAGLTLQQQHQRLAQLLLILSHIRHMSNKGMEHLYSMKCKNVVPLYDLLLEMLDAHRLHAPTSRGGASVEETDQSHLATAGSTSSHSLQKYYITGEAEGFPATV

SMILES	Potency [1]	Potency [2]	Potency [3]	Potency [4]	Potency [5]	Potency [6]	Potency [7]	Potency [8]	Potency [9]	Potency (Aromatase (Homo sapiens))
O=C(CCCCCCCCCCCCC1CCCC1)Nc1ccc(S(=O)(=O)c2ccc(NC(=O)CCCCCCCCCCCCC3CCCC3)cc2)cc1	inactive	inactive	inactive	inactive	inactive	inactive	inactive	inactive	inactive	inactive
[O]=[Bi][O]C(=O)[O][Bi]=[O]	inactive	inactive	inactive	inactive	inactive	inactive	inactive	inactive	inactive	inactive
CCC(Oc1ccccc1)C(=O)N[C@@H]1C(=O)N2[C@@H]1SC(C)(C)[C@@H]2C(=O)O (stereo not given in full)	inactive	inactive	inactive	inactive	inactive	inactive	inactive	inactive	inactive	inactive
O=C(O)c1cccc(/C=C2/C[C@@H]3[C@@H](/C=C/[C@@H](O)C4CCCCC4)[C@H](O)C[C@@H]3O2)c1	inactive	inactive	inactive	inactive	inactive	inactive	inactive	inactive	inactive	inactive
CN[C@@H]1[C@@H](O)[C@@H](O[C@@H]2[C@@H](O)[C@H](O[C@H]3O[C@H](CN)[C@@H](O)[C@H](O)[C@H]3O)[C@@H](N)C[C@H]2NC(=O)C(O)CN)OC[C@]1(C)O (stereo not given in full)	inactive	inactive	inactive	inactive	inactive	inactive	inactive	inactive	inactive	inactive
O=S(=O)(O)CCCS(=O)(=O)O	inactive	inactive	inactive	inactive	inactive	inactive	inactive	inactive	inactive	inactive
CCN1C(=O)NC(c2ccccc2)C1=O (stereo not given)	inactive	inactive	inactive	inactive	inactive	inactive	inactive	inactive	inactive	inactive
CC(O)[C@@H]1NC(=O)[C@H](Cc2ccccc2)NC(=O)[C@H](C(C)O)NC(=O)[C@H](CCCCN)NC(=O)[C@H](Cc2c[nH]c3ccccc23)NC(=O)[C@H](Cc2ccccc2)NC(=O)[C@H](Cc2ccccc2)NC(=O)[C@H](CC(N)=O)NC(=O)[C@H](CCCCN)NC(=O)[C@@H](NC(=O)CNC(=O)[C@H](C)N)CSSC[C@@H](C(=O)O)NC(=O)[C@H](CO)NC1=O (stereo not given in full)	inactive	inactive	inactive	inactive	inactive	inactive	inactive	inactive	inactive	inactive
CN(C(=O)CO)c1c(I)c(C(=O)NCC(O)CO)c(I)c(C(=O)NCC(O)CO)c1I (stereo not given)	inactive	inactive	inactive	inactive	inactive	inactive	inactive	inactive	inactive	inactive
CC(C)CCCC(C)NC(C)C (stereo not given)	inactive	inactive	inactive	inactive	inactive	inactive	inactive	inactive	inactive	inactive
NCCC(=O)[N-][C@@H](Cc1cnc[nH]1)C(=O)O.[Zn]	inactive	inactive	inactive	inactive	inactive	inactive	inactive	inactive	inactive	inactive
COc1cc2c(cc1OC)CC(=O)N(CCCN(C)C[C@H]1Cc3cc(OC)c(OC)cc31)CC2	inactive	inactive	inactive	inactive	inactive	inactive	inactive	inactive	inactive	inactive
CC(C)(CO)[C@@H](O)C(=O)NCCC(=O)NCCSSCCNC(=O)CCNC(=O)[C@H](O)C(C)(C)CO	inactive	inactive	inactive	inactive	inactive	inactive	inactive	inactive	inactive	inactive
CO/N=C(\C(=O)N[C@@H]1C(=O)N2C(C(=O)O)=CCS[C@H]12)c1csc(N)n1	inactive	inactive	inactive	inactive	inactive	inactive	inactive	inactive	inactive	inactive
CC(O)[C@H]1CC[C@H]2[C@@H]3CC[C@@H]4C[C@@H](O)CC[C@]4(C)[C@H]3CC[C@]12C (stereo not given in full)	inactive	inactive	inactive	inactive	inactive	3.38 µM [inconclusive] (active)	9.44 µM (active)	inactive	inactive	inactive
CCOC(=O)c1c[nH]c2cc(OCC(C)C)c(OCC(C)C)cc2c1=O	inactive	inactive	inactive	inactive	inactive	inactive	inactive	inactive	inactive	inactive
CN1[C@@H]2CC[C@H]1CC(OC(c1ccccc1)c1ccccc1)C2 (stereo not given in full)	16.8 µM (active) and 26.6 µM (active)	13.3 µM (active) and 23.7 µM (active) and 11.9 µM (active)	inactive	inactive	inactive	inactive	inactive	inactive	inactive	inactive
CC(=O)O[C@H]1C[C@@H]2CC[C@@H]3[C@H](CC[C@@]4(C)[C@H]3C[C@H](N3CC[N+](C)(C)CC3)[C@@H]4OC(C)=O)[C@@]2(C)C[C@@H]1N1CC[N+](C)(C)CC1	inactive	inactive	inactive	inactive	inactive	inactive	inactive	inactive	inactive	inactive
O=C(O)c1ccc(NC(=O)[C@H](Cc2ccc(O)cc2)NC(=O)c2ccccc2)cc1	inactive	inactive	inactive	inactive	inactive	inactive	inactive	inactive	inactive	inactive

SMILES	Potency [1]	Potency [2]	Potency [3]	Potency [4]	Potency [5]	Potency [6]	Potency [7]	Potency [8]	Potency [9]	Potency (Aromatase (Homo sapiens))
O=P(O)(O)OC[C@H](O)CO	inactive	inactive	inactive	inactive	inactive	inactive	inactive	inactive	inactive	inactive
CN1CCN(C(c2ccccc2)c2ccc(Cl)cc2)CC1 (stereo not given)	5.69 µM (active)	10.1 µM (active)	inactive	inactive	inactive	inactive	inactive	inactive	inactive	inactive
C=CCCCCCCCCC(=O)OC	inactive	inactive	inactive	inactive	inactive	inactive	inactive	inactive	inactive	inactive
O=C(O)c1cc(N=Nc2ccc(O)c(C(=O)O)c2)ccc1O	inactive	inactive	inactive	inactive	inactive	inactive	inactive	inactive	inactive	inactive
O=C(OCCO)c1ccccc1O	inactive	inactive	inactive	inactive	inactive	inactive	inactive	inactive	inactive	inactive
CCOC(=O)[C@@H](N)CS	inactive	inactive	inactive	inactive	inactive	inactive	29.8 µM (active)	inactive	inactive	inactive
CCOC(=O)[C@H](CS)NCCN[C@@H](CS)C(=O)OCC	inactive	inactive	inactive	inactive	inactive	inactive	inactive	inactive	inactive	inactive
O=C(Cc1cccs1)N[C@@H]1C(=O)N2C(C(=O)[O-])=C(C[n+]3ccccc3)CS[C@H]12	inactive	inactive	inactive	inactive	inactive	inactive	inactive	inactive	inactive	inactive
CCCCC(O)c1ccccc1 (stereo not given)	inactive	inactive	inactive	inactive	inactive	inactive	21.1 µM (active)	inactive	inactive	inactive
O=C(NNCS(=O)(=O)O)c1ccncc1	inactive	inactive	inactive	inactive	inactive	inactive	inactive	inactive	inactive	inactive
CCN(CC)CCOC(=O)c1cccnc1	inactive	inactive	inactive	inactive	inactive	inactive	inactive	inactive	inactive	inactive
CC(C)(C)NCC(O)CSc1nc(-c2ccc(C(N)=O)s2)cs1 (stereo not given)	inactive	inactive	inactive	inactive	inactive	inactive	inactive	inactive	inactive	inactive
CCCCCCCCCCCCOCCCN	inactive	inactive	inactive	inactive	inactive	inactive	inactive	inactive	inactive	inactive
NS(=O)(=O)c1cc2c(cc1Cl)NC(Cc1ccccc1)NS2(=O)=O (stereo not given)	inactive	inactive	inactive	inactive	inactive	inactive	inactive	inactive	inactive	inactive
C=CCN1CCCC1CNC(=O)c1cc(S(N)(=O)=O)cc(OC)c1OC (stereo not given)	inactive	inactive	inactive	inactive	inactive	inactive	inactive	inactive	inactive	inactive
CC(C)[C@@H](N)C(=O)O	inactive	inactive	inactive	inactive	inactive	inactive	inactive	inactive	inactive	inactive
O=C(O)CO.[NH2-].[NH2-].[Pt+2]	inactive	inactive	inactive	inactive	inactive	inactive	inactive	inactive	inactive	inactive
CC[C@H](C)CCCCC(=O)N[C@@H](CCN)C(=O)N[C@H](C(=O)N[C@@H](CCN)C(=O)N[C@H]1CCNC(=O)[C@H]([C@@H](C)O)NC(=O)[C@H](CCN)NC(=O)[C@H](CCN)NC(=O)[C@H](CC(C)C)NC(=O)[C@@H](CC(C)C)NC(=O)[C@H](CCN)NC1=O)[C@@H](C)O (X2-[Dab]T[Dab][Dab][Dab][dL]L[Dab][Dab]T; lactam 4-C)	inactive	inactive	inactive	inactive	inactive	inactive	inactive	inactive	inactive	inactive
CN1CCN(C2=Nc3ccccc3Cc3ccccc32)CC1	13.3 µM (active)	23.7 µM (active)	inactive	inactive	inactive	inactive	inactive	inactive	inactive	inactive
